# Measured values published in the OligoGym collection.
# Biological target: FAM89B
# Test: pooled miR-30 sensor sort-seq; sequence = guide strand
# Details: shRNA
# Further: reference of the scale not given here.
row,Sequence,sensor-assay potency score (higher = more potent)
1,TGACAGGACGACGCGGGCCGGC,-1.62
2,TGTAGTCCTGGATTGACTCGTA,-0.175
3,TTAAGGAGGCCGCTGAGGCCGC,-1.49
4,TCAGGTCTTGGCACAGGTGTTT,-0.832
5,TGGATTGACTCGTACAGGCCCC,-0.992
6,AACATCTCCTTGCGCAGCGCGG,-1.39
7,TCCTGGATTGACTCGTACAGGC,-1.73
8,TTGTAGTCCTGGATTGACTCGT,0.301
9,TAGTCCTGGATTGACTCGTACA,-1.39
10,TTTGTAGTCCTGGATTGACTCG,-1.36
11,TTGCGCAGCGCGGCCAGCGCTG,-1.52
12,ATCGGGAGGCTCCTCGTCGTCA,-1.39

# Biological target: FAM9C
# Test: as above
# Details: shRNA
row,Sequence,sensor-assay potency score (higher = more potent)
1,TAACTAAACACTGTCATGTGGT,0.0242
2,TTAACTAAACACTGTCATGTGG,0.189
3,TTTTGCAATCTTTTCAATCCTT,0.00533
4,TTTGCAATCTTTTCAATCCTTT,-0.0948
5,AATATCTTCTAGCTCCTTGGTA,-0.174
6,ATTCTGTTCTTTATTTCGCTGC,-0.428
7,AACATTTTTAATTCTGTTCTTT,-0.182
8,TATTTTAATTTGTTCTTCCTTT,-0.236
9,TTACTGGATCCTTTCCTGCAAG,-1.19
10,ATCAGTTACATCTCCCTCCTTT,-0.105
11,TAACAGGTTTTCTTTCCTCATG,-1.34
